In ChEMBL document CHEMBL4296182, “CO-ADD screening of NIH NCI Diversity Set V”:
Potency and affinity values are given separately.

System: Candida albicans
Details: 20 µM

| SMILES | Inhibition [%] |
| --- | --- |
| CC(=O)OCCN1c2ccccc2Sc2cnccc21 | 1.65 |
| CCC/C(C)=C/c1ccc(CC)cn1 | 3.23 |
| OCc1nnn(-c2ccccc2)c1CO | -4.02 |
| Clc1ccc(-c2c(C3=NCCCN3)nnn2-c2ccc(Cl)cc2)cc1 | 1.4 |
| COc1ccc(C2OC3=Nc4cc(C)c(C)cc4NC3=C2O)cc1 (stereo not drawn) | 1.04 |
| CCOC(=O)C(C#N)C(=N)C1C(=O)OC2CCCCC21 (stereo not drawn) | -2.13 |
| CC(=O)Nc1ccc(S(=O)(=O)N=S(C)C)cc1 | 3.87 |
| CCCCSc1cc(O)nc(N)n1 | -1.45 |
| O=C(Nc1ccc(F)cc1)OCCOc1ccc([N+](=O)[O-])cc1 | 4.71 |
| COc1cc2oc3cc(C)oc(=O)c3c2cc1OC | 1.88 |
| CCOC(=O)/C(C#N)=C/c1cccc(C)c1 | 19.3 |
| CCNC(=O)Oc1cccnc1O | 1.04 |
| Brc1ccc(/N=N/c2ccc3ccccc3n2)cc1 | 5.16 |
| OCc1cc(O)c(CO)nn1 | -0.36 |
| C=C(C)CN1C(=O)C(C)S/C1=N/N=C1/SCC(=O)N1C (stereo not drawn) | 6.81 |
| CC(=O)CC[N+](C)(C)C.[I-] | 4.03 |
| CS(=O)(=O)O.OC(c1cc(C(F)(F)F)nc2c(Cl)cc(Cl)cc12)C1CCCCN1 (stereo not drawn) | 1 |
| OCCCCc1nccc2c1[nH]c1ccccc12 | 2.78 |
| c1ccc(-c2nnc(-c3ccccn3)s2)nc1 | 4.16 |
| O=c1oc2c(cc1O)oc(=O)c1cc(O)c(O)c(O)c12 | 14.8 |
| COc1ccc(C(=O)O)nc1C | -1.1 |
| CC1=CN2C(c3cccc([N+](=O)[O-])c3)=NON(c3ccc(C)cn3)C2C=C1 (stereo not drawn) | 17.2 |
| CN(C)c1ccc(/C=C(\C#N)C(=O)c2ccccc2)cc1 | 4.91 |
